Among the data in PubChem BioAssay (NCI) are growth inhibition values, retold here.

This is part of a sample that, as a whole, favours compounds with a hit. Of some 79,000 tested, about 15% had one in any assay. Values without a mark were called inactive. Activity calls are given as the source filed them. No stated cut-off is given here; in the data, active means growth inhibition above about 70%; inactive means the rest.

A short description of test [1]: NCI Yeast Anticancer Drug Screen. Data for the rad50 strain (AID 155).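 Further: 0% = growth of vehicle-only cultures of the same strain.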 As to conditions: S. cerevisiae rad50 strain growth inhibition, hits give high values. The essentials:
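Inhibition values express reduced yeast growth in compound-treated cultures relative to vehicle-treated controls.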

Test [2] can be described thus: NCI Yeast Anticancer Drug Screen. Data for the mec2-1 strain (AID 157). As to conditions: S. cerevisiae mec2-1 strain, hits give high values. The essentials:
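Readout is yeast growth inhibition, normalised to vehicle-treated controls, in the mec2-1 strain exposed to compound.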

The nature of test [3]: NCI Yeast Anticancer Drug Screen. Data for the sgs1 mgt1 strain (AID 161).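 Further: 0% = growth of cultures given vehicle only.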 As to conditions: S. cerevisiae sgs1 mgt1 strain, hits give high values. The essentials:
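Growth of a repair-deficient yeast mutant was monitored after compound treatment and expressed as inhibition relative to vehicle-treated cultures.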

Test [4] is described as follows: NCI Yeast Anticancer Drug Screen. Data for the cln2 rad14 strain (AID 165).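 Further: 0% = growth equal to vehicle treated cultures.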 The conditions noted are these: S. cerevisiae cln2 rad14 strain, hits give high values. The essentials:
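Relative to vehicle controls, growth inhibition of compound-treated cln2 rad14 yeast was recorded.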

Test [5] can be described thus: NCI Yeast Anticancer Drug Screen. Data for the bub3 strain (AID 167). As to conditions: S. cerevisiae bub3 mutant strain, hits give high values. The essentials: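 Steps: expose the mutant yeast strain to compound; grow alongside vehicle-treated cultures; measure growth; express inhibition against the vehicle cultures.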
The nature of test [6]: NCI Yeast Anticancer Drug Screen. Data for the mlh1 rad18 strain (AID 175). As to conditions: S. cerevisiae mlh1 rad18 strain growth inhibition, hits give high values. The essentials:
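Test agents were incubated with a yeast strain of defined genotype (DNA damage repair defect). Inhibition of growth was derived by comparison with vehicle-exposed cultures.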

Where [7] appears, read: at 5.0 µM (retest, dose inferred, filed as 0.5).
Setting [8] is: at 50.0 µM (retest, dose inferred, filed as 5.0).

For `COc1c(NC(=O)CC(C)=O)[c]([Hg][O]C(C)=O)c(OC)c(Cl)[c]1[Hg][O]C(C)=O`, the growth inhibition in test [1] (setting [7]) was 29%; in test [1] (setting [8]), 95% (active); in test [1] (at 50.0 µM), 91.8% (active); in test [2] (setting [7]), 32%; in test [2] (setting [8]) it was 96% (active); in test [2] (at 50.0 µM) it was 93.8% (active). Also, the growth inhibition in test [3] (setting [7]) is 81% (active); in test [3] (setting [8]) it was 97% (active); in test [3] (at 50.0 µM), 93.5% (active); in test [4] (setting [7]) it was 29%; in test [4] (setting [8]), 96% (active); in test [4] (at 50.0 µM), 88.8% (active). The growth inhibition is 62% in test [5] (setting [7]); 97% (active) in test [5] (setting [8]); 93.3% (active) in test [5] (at 50.0 µM); 38% in test [6] (setting [7]); 95% (active) in test [6] (setting [8]); 87.8% (active) in test [6] (at 50.0 µM).
In the case of `O=C(O)C1(c2ccccc2)OC1c1ccccc1` (stereo not given), the growth inhibition in test [1] (setting [7]) was 2%; in test [1] (setting [8]), 67%; in test [1] (at 50.0 µM), 47%; in test [2] (setting [7]), 0%; in test [2] (setting [8]), 82% (active); in test [2] (at 50.0 µM) it was 81.3% (active). In addition, the growth inhibition is 3% in test [3] (setting [7]); 71% (active) in test [3] (setting [8]); 84.7% (active) in test [3] (at 50.0 µM); 2% in test [4] (setting [7]); 80% (active) in test [4] (setting [8]); 79.8% (active) in test [4] (at 50.0 µM). Besides, the growth inhibition in test [5] (setting [7]) was -6%; in test [5] (setting [8]), 93% (active); in test [5] (at 50.0 µM), 64.6%; in test [6] (setting [7]), -1%; in test [6] (setting [8]), 86% (active); in test [6] (at 50.0 µM), 84.3% (active).
`CCCCN1C(=O)C2C(C1=O)C1(Cl)C(Cl)=C(Cl)C2(Cl)C1(Cl)Cl` (stereo not given): the growth inhibition is 17% in test [1] (setting [7]); 98% (active) in test [1] (setting [8]); 95.3% (active) in test [1] (at 50.0 µM); 17% in test [2] (setting [7]); 99% (active) in test [2] (setting [8]); 96% (active) in test [2] (at 50.0 µM). Further, the growth inhibition was 11% in test [3] (setting [7]); 98% (active) in test [3] (setting [8]); 98.9% (active) in test [3] (at 50.0 µM); 13% in test [4] (setting [7]); 98% (active) in test [4] (setting [8]); 99% (active) in test [4] (at 50.0 µM). Further, the growth inhibition in test [5] (setting [7]) was 3%; in test [5] (setting [8]), 98% (active); in test [5] (at 50.0 µM), 76.5% (active); in test [6] (setting [7]), 21%; in test [6] (setting [8]) it was 98% (active); in test [6] (at 50.0 µM), 76.7% (active).
In the case of `CCN(CC)P1(=O)OC(c2ccccc2)=CCN1c1ccc(OC)cc1` (stereo not given), the growth inhibition in test [1] (setting [7]) is 0%; in test [1] (setting [8]), 85% (active); in test [1] (at 50.0 µM) it was 97.3% (active); in test [2] (setting [7]) it was -1%; in test [2] (setting [8]) it was 82% (active); in test [2] (at 50.0 µM), 95.3% (active). The growth inhibition in test [3] (setting [7]) was -24%; in test [3] (setting [8]) it was 95% (active); in test [3] (at 50.0 µM) it was 97.8% (active); in test [4] (setting [7]), -7%; in test [4] (setting [8]), 78% (active); in test [4] (at 50.0 µM), 83% (active). The growth inhibition in test [5] (setting [7]) is 10%; in test [5] (setting [8]), 91% (active); in test [5] (at 50.0 µM) it was 96.2% (active); in test [6] (setting [7]), 2%; in test [6] (setting [8]) it was 91% (active); in test [6] (at 50.0 µM), 96.3% (active).
On to `COP(=S)(OC)N(C)C(=O)Oc1cccc2ccccc12`, for which the growth inhibition in test [1] (setting [7]) is 0%; in test [1] (setting [8]), 27%; in test [1] (at 50.0 µM) it was 48.5%; in test [2] (setting [7]) it was -21%; in test [2] (setting [8]), 15%; in test [2] (at 50.0 µM) it was 39.2%. The growth inhibition is -20% in test [3] (setting [7]); 57% in test [3] (setting [8]); 60% in test [3] (at 50.0 µM); 0% in test [4] (setting [7]); 10% in test [4] (setting [8]); 55.5% in test [4] (at 50.0 µM). For the same molecule, the growth inhibition in test [5] (setting [7]) was 9%; in test [5] (setting [8]), 40%; in test [5] (at 50.0 µM), 61.4%; in test [6] (setting [7]), -14%; in test [6] (setting [8]), 77% (active); in test [6] (at 50.0 µM), 80.8% (active).
Take `CCCCCCCCCCCCCCCCCC(=O)[O][Hg][c]1ccccc1`: the growth inhibition in test [1] (setting [7]) is 33%; in test [1] (setting [8]), 96% (active); in test [1] (at 50.0 µM) it was 90.7% (active); in test [2] (setting [7]) it was 43%; in test [2] (setting [8]) it was 98% (active); in test [2] (at 50.0 µM) it was 91.5% (active). Further, the growth inhibition in test [3] (setting [7]) is 100% (active); in test [3] (setting [8]) it was 99% (active); in test [3] (at 50.0 µM), 94% (active); in test [4] (setting [7]), 99% (active); in test [4] (setting [8]), 100% (active); in test [4] (at 50.0 µM), 92.3% (active). Also, the growth inhibition in test [5] (setting [7]) is 99% (active); in test [5] (setting [8]) it was 100% (active); in test [5] (at 50.0 µM), 90% (active); in test [6] (setting [7]), 34%; in test [6] (setting [8]) it was 100% (active); in test [6] (at 50.0 µM), 90.2% (active).
Take `Cc1cccc2cc3ccccc3c[n+]12`: the growth inhibition was 5% in test [1] (setting [7]); 63% in test [1] (setting [8]); 89.9% (active) in test [1] (at 50.0 µM); 6% in test [2] (setting [7]); 49% in test [2] (setting [8]); 84% (active) in test [2] (at 50.0 µM). For the same molecule, the growth inhibition is -12% in test [3] (setting [7]); 79% (active) in test [3] (setting [8]); 97.3% (active) in test [3] (at 50.0 µM); 2% in test [4] (setting [7]); 73% (active) in test [4] (setting [8]); 62.2% in test [4] (at 50.0 µM). The growth inhibition in test [5] (setting [7]) was -1%; in test [5] (setting [8]) it was 57%; in test [5] (at 50.0 µM), 54.2%; in test [6] (setting [7]), 14%; in test [6] (setting [8]) it was 89% (active); in test [6] (at 50.0 µM) it was 91% (active).
As to `[Au+].c1c[n-]cn1.c1ccc([PH+](c2ccccc2)c2ccccc2)cc1`, the growth inhibition is 99% (active) in test [1] (setting [7]); 98% (active) in test [1] (setting [8]); 97.9% (active) in test [1] (at 50.0 µM); 99% (active) in test [2] (setting [7]); 98% (active) in test [2] (setting [8]); 98% (active) in test [2] (at 50.0 µM). For the same molecule, the growth inhibition is 99% (active) in test [3] (setting [7]); 98% (active) in test [3] (setting [8]); 96.2% (active) in test [3] (at 50.0 µM); 98% (active) in test [4] (setting [7]); 97% (active) in test [4] (setting [8]); 93.6% (active) in test [4] (at 50.0 µM). The growth inhibition in test [5] (setting [7]) was 98% (active); in test [5] (setting [8]), 98% (active); in test [5] (at 50.0 µM), 97.2% (active); in test [6] (setting [7]), 99% (active); in test [6] (setting [8]), 98% (active); in test [6] (at 50.0 µM), 97.7% (active).
As to `[Cl][Hg].c1ccc([As]c2ccc(-c3ccccc3)cc2)cc1` (stereo not given), the growth inhibition in test [1] (setting [7]) is 99% (active); in test [1] (setting [8]), 90% (active); in test [1] (at 50.0 µM), 99% (active); in test [2] (setting [7]), 99% (active); in test [2] (setting [8]), 92% (active); in test [2] (at 50.0 µM), 99.4% (active). For the same molecule, the growth inhibition is 100% (active) in test [3] (setting [7]); 93% (active) in test [3] (setting [8]); 99.2% (active) in test [3] (at 50.0 µM); 99% (active) in test [4] (setting [7]); 91% (active) in test [4] (setting [8]); 99% (active) in test [4] (at 50.0 µM). Moreover, the growth inhibition was 99% (active) in test [5] (setting [7]); 92% (active) in test [5] (setting [8]); 98.5% (active) in test [5] (at 50.0 µM); 100% (active) in test [6] (setting [7]); 92% (active) in test [6] (setting [8]); 99% (active) in test [6] (at 50.0 µM).
Turning to `Cn1c2cccc(=O)c-2nc2ccccc21`, the growth inhibition was -14% in test [1] (setting [7]); 85% (active) in test [1] (setting [8]); 82.5% (active) in test [1] (at 50.0 µM); 6% in test [2] (setting [7]); 62% in test [2] (setting [8]); 52.2% in test [2] (at 50.0 µM). For the same molecule, the growth inhibition was 1% in test [3] (setting [7]); 49% in test [3] (setting [8]); 21.3% in test [3] (at 50.0 µM); -22% in test [4] (setting [7]); 34% in test [4] (setting [8]); -2.9% in test [4] (at 50.0 µM). For the same molecule, the growth inhibition in test [5] (setting [7]) was -12%; in test [5] (setting [8]), 56%; in test [5] (at 50.0 µM), 41.9%; in test [6] (setting [7]) it was 9%; in test [6] (setting [8]), 77% (active); in test [6] (at 50.0 µM) it was 60%.
